What all share (experiment): DAPPL (digital affinity profiling via proximity ligation, sequencing); 10 mM Tris-HCl pH 7.5, 50 mM NaCl, 1 mM DTT, 4% glycerol, room temperature, 30 min; GST-TFs on glutathione beads, 16-mer random dsDNA library, 0.1% formaldehyde crosslink after washing; high values mean tight binding
One experiment has as its target T1, FLI1 (Homo sapiens, UniProt Q01543 1-452).
T1 sequence: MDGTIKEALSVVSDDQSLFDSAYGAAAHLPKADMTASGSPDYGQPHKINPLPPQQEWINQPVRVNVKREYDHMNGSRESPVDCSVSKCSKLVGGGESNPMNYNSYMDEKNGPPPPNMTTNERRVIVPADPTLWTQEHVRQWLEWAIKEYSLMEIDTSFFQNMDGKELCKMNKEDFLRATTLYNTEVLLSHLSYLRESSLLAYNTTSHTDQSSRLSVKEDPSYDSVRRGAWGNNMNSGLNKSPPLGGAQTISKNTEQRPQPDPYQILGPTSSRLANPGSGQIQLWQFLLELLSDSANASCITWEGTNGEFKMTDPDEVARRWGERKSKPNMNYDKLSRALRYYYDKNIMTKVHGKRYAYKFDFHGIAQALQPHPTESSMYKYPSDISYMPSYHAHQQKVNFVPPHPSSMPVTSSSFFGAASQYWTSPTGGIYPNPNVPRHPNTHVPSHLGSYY
Conditions: protein: recombinant; tags: N-terminal GST; dsDNA, one strand shown. In a few lines:
(§1)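 Pools were built from human transcription factors expressed in yeast as GST fusions, captured on glutathione beads and DNA-barcoded, along with a tag-only sample. Incubation with 200 nmole of a 16-mer random double-stranded DNA library lasted 30 min at room temperature in Tris/NaCl/DTT/glycerol buffer, and was followed by washing, 0.1% formaldehyde crosslinking, proximity ligation, PCR amplification and Illumina NextSeq500 sequencing. Binding signal is the quotient of each hexamer's read frequency for a factor and its frequency for the tag-only sample.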

In another experiment the target is T2, ELK1 (Homo sapiens, UniProt P19419 1-428).
T2 sequence: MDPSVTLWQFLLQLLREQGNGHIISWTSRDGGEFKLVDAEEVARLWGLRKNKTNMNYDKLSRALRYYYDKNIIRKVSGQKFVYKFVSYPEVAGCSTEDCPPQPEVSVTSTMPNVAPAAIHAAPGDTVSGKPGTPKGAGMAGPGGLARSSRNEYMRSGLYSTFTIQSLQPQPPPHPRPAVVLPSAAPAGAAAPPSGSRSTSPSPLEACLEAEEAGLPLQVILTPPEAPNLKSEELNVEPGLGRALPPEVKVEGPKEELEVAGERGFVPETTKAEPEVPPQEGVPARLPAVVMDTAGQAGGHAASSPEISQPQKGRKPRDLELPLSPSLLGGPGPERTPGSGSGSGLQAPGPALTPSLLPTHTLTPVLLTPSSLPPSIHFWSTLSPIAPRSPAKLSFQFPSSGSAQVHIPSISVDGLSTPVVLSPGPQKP
To be noted: protein: recombinant; tags: N-terminal GST; dsDNA, one strand shown. In a few lines:
as §1

The next experiment concerns the target T3, GABPA (Homo sapiens, UniProt Q06546 1-454).
T3 sequence: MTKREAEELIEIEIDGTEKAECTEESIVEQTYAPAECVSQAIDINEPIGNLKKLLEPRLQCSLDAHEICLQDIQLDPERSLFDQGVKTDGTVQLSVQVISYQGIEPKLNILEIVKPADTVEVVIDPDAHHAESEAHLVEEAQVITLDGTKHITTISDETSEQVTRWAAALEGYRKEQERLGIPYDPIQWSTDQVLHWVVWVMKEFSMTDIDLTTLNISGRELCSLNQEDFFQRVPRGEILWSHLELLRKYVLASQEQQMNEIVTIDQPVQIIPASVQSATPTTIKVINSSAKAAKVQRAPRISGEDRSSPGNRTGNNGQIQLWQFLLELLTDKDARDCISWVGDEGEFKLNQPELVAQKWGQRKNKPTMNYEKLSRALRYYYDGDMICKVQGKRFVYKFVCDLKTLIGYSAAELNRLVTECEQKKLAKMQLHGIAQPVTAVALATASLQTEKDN
To be noted: protein: recombinant; tags: N-terminal GST; dsDNA, one strand shown. In a few lines: as §1

Another experiment addresses T4, ERG (Homo sapiens, UniProt P11308 1-479).
T4 sequence: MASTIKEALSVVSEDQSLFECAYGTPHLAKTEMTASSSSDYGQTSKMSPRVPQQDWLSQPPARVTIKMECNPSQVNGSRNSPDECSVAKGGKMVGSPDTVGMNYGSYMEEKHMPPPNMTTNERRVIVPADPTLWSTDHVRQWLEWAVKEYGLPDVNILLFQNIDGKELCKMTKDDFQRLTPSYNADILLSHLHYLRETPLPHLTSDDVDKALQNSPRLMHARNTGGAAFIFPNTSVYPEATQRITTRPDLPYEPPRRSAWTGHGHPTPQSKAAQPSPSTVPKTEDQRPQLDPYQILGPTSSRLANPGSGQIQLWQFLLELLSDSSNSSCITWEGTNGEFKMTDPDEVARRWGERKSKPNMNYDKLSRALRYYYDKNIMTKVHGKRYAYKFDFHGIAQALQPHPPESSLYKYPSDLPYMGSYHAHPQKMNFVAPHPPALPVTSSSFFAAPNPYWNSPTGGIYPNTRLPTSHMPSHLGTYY
To be noted: protein: recombinant; tags: N-terminal GST; dsDNA, one strand shown. In outline: as §1

A further experiment has as its target ELF1 (Homo sapiens, UniProt P32519 1-619). To be noted: protein: recombinant; tags: N-terminal GST; dsDNA, one strand shown. In outline: as §1
The target of the next experiment is T5, EHF (Homo sapiens, UniProt Q9NZC4 1-300).
T5 sequence: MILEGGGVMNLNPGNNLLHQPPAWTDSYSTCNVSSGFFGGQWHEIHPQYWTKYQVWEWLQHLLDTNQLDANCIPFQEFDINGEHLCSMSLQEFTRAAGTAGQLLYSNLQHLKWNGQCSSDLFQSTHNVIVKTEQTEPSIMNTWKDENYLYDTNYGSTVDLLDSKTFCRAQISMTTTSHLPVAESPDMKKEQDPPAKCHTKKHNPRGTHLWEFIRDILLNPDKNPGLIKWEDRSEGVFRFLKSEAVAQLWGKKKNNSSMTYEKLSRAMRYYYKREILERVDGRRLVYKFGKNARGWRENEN
Conditions: protein: recombinant; tags: N-terminal GST; dsDNA, one strand shown. In a few lines: as §1

Another experiment addresses SPI1 (Homo sapiens, UniProt P17947 1-270). Conditions: protein: recombinant; tags: N-terminal GST; dsDNA, one strand shown. In outline:
as §1

The target in the next experiment is SPIB (Homo sapiens, UniProt Q01892 1-262). To be noted: protein: recombinant; tags: N-terminal GST; dsDNA, one strand shown. In outline: as §1
A further experiment addresses T6, ELK3 (Homo sapiens, UniProt P41970 1-407).
T6 sequence: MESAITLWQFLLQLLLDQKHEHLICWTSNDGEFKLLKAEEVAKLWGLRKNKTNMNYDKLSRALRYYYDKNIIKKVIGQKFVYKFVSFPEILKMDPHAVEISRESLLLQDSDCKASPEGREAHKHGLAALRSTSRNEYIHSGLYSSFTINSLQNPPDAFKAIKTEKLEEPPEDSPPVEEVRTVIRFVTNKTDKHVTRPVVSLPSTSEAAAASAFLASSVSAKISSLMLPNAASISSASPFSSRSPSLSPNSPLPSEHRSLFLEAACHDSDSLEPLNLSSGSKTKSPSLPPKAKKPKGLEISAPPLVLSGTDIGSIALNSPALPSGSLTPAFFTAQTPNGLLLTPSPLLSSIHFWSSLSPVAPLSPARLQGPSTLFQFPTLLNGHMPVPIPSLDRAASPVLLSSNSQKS
To be noted: protein: recombinant; tags: N-terminal GST; dsDNA, one strand shown. In a few lines:
as §1

A further experiment has as its target T7, FEV (Homo sapiens, UniProt Q99581 1-238).
T7 sequence: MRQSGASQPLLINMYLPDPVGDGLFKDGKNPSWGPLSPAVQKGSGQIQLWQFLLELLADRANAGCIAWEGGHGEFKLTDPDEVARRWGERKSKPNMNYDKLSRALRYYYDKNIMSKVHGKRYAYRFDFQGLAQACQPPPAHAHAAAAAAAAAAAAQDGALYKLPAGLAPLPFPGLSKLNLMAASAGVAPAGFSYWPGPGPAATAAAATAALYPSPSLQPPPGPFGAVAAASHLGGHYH
Conditions: protein: recombinant; tags: N-terminal GST; dsDNA, one strand shown. In outline: as §1

The target of a further experiment is ETV5 (Homo sapiens, UniProt P41161 1-510). To be noted: protein: recombinant; tags: N-terminal GST; dsDNA, one strand shown. In a few lines: as §1
The target in a further experiment is HSF1 (Homo sapiens, UniProt Q00613 1-529). Conditions: protein: recombinant; tags: N-terminal GST; chain copies: 3; dsDNA, one strand shown. In outline:
as §1

Another experiment has as its target T8, SPIC (Homo sapiens, UniProt Q8N5J4 1-248).
T8 sequence: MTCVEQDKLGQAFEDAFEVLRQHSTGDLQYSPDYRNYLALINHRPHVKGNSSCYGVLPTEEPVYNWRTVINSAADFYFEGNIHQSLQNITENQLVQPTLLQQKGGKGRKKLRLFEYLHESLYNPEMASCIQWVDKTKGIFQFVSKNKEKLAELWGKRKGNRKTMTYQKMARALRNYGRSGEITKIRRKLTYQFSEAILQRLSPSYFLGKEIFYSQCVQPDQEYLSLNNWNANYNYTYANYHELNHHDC
To be noted: protein: recombinant; tags: N-terminal GST; dsDNA, one strand shown. In outline:
as §1

The target in another experiment is ELF4 (Homo sapiens, UniProt Q99607 1-663). To be noted: protein: recombinant; tags: N-terminal GST; dsDNA, one strand shown. In outline:
as §1

The target of another experiment is T9, ELK4 (Homo sapiens, UniProt P28324-2 1-405).
T9 sequence: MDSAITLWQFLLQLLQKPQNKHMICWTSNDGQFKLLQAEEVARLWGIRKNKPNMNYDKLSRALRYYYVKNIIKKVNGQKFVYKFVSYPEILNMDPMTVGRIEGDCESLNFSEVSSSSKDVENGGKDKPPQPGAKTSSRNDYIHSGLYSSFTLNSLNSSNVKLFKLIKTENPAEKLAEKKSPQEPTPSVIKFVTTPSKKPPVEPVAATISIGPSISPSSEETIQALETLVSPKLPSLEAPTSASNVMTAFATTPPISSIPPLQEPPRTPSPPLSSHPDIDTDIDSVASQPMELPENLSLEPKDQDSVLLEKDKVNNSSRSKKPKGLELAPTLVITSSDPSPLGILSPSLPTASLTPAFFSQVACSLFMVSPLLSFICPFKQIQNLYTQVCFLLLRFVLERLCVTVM
Conditions: protein: recombinant; tags: N-terminal GST; dsDNA, one strand shown. In outline: as §1

For another experiment, the target named is T10, ETV2 (Homo sapiens, UniProt O00321 1-342).
T10 sequence: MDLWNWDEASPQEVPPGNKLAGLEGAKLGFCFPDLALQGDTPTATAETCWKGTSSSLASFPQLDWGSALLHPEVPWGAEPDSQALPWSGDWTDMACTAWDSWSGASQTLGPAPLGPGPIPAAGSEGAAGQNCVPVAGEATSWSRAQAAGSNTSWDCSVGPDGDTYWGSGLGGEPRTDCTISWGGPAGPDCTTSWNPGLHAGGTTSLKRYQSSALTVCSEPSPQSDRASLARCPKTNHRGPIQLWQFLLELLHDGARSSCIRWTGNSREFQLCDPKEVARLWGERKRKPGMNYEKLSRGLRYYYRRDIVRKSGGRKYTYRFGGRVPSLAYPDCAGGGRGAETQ
Conditions: protein: recombinant; tags: N-terminal GST; dsDNA, one strand shown. In a few lines:
as §1

Another experiment addresses T11, ELF3 (Homo sapiens, UniProt P78545 1-371).
T11 sequence: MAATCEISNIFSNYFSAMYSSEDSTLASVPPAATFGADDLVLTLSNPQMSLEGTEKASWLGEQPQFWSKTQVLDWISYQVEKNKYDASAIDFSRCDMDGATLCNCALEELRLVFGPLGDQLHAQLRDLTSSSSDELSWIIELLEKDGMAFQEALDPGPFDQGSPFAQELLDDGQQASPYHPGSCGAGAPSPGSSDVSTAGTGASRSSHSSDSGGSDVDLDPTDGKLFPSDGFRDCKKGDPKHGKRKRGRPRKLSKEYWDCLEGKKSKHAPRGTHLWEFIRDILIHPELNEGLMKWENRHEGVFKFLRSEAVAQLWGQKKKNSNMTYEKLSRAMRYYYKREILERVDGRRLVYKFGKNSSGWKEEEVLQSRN
Conditions: protein: recombinant; tags: N-terminal GST; dsDNA, one strand shown. In outline:
as §1

Another experiment concerns the target CRX (Homo sapiens, UniProt O43186 1-299). Conditions: protein: recombinant; tags: N-terminal GST; dsDNA, one strand shown. In a few lines:
as §1

The next experiment deals with ETV1 (Homo sapiens, UniProt P50549 1-477). To be noted: protein: recombinant; tags: N-terminal GST; dsDNA, one strand shown. In outline: as §1
Chain of ETV1 (P50549 whole entry): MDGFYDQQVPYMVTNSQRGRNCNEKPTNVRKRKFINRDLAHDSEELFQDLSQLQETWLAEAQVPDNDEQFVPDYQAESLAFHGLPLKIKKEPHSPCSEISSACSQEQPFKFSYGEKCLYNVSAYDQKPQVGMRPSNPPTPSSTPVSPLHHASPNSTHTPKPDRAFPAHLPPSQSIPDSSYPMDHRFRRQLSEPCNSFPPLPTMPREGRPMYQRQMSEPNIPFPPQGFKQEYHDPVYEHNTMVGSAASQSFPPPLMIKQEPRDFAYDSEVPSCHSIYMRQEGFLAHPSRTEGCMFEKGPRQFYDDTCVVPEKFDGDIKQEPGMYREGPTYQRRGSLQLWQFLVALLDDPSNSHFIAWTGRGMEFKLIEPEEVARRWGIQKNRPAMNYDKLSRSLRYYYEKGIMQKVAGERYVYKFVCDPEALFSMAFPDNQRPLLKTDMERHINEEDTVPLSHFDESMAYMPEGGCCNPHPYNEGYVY

Chain of ELF1 (P32519 whole entry): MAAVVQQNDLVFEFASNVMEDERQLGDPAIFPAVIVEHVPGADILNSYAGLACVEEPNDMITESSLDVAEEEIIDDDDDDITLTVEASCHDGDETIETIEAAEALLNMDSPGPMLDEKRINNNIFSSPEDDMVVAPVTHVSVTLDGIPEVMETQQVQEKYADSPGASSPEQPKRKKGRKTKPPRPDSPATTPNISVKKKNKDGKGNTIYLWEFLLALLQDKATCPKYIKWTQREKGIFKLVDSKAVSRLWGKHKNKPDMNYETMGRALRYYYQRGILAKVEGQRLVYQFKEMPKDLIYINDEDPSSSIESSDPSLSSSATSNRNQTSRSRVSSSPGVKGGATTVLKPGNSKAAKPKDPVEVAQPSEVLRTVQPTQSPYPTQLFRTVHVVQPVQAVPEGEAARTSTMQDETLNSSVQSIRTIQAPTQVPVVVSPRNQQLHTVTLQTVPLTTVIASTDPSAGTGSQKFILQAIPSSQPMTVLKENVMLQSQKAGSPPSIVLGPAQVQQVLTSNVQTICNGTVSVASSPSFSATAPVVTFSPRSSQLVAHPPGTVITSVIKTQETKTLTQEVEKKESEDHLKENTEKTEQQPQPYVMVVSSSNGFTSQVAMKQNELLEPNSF
Chain of ELF4 (Q99607 whole entry): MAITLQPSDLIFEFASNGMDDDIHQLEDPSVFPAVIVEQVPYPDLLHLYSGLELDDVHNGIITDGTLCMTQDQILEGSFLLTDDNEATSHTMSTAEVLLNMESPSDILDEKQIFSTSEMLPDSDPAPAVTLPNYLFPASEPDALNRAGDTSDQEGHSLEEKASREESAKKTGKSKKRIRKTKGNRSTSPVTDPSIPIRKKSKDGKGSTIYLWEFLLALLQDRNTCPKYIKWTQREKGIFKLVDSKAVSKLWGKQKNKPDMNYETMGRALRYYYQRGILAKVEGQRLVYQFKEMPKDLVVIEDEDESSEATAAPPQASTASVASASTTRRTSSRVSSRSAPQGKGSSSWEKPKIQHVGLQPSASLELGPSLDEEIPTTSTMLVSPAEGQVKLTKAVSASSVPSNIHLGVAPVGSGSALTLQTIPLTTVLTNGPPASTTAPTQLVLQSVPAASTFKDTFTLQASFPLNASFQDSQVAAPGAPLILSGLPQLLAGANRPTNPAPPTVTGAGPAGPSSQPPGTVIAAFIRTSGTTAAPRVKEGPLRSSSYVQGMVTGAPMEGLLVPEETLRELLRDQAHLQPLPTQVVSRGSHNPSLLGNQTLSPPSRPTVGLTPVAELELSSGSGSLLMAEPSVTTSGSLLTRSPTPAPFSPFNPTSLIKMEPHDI
Chain of ETV5 (P41161 whole entry): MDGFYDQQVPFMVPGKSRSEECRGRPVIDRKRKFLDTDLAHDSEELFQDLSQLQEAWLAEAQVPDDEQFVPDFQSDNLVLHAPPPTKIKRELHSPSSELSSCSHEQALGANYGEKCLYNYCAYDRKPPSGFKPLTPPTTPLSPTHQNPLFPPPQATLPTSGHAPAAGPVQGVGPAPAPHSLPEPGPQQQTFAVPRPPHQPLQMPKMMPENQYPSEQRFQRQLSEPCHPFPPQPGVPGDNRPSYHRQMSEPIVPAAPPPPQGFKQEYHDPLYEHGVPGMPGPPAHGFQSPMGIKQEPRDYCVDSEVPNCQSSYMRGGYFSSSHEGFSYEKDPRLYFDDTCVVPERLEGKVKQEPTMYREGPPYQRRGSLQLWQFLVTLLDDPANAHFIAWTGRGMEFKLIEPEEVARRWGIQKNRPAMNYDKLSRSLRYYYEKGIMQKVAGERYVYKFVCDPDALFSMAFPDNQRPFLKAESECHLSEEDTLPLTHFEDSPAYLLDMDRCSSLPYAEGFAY
Chain of HSF1 (Q00613 whole entry): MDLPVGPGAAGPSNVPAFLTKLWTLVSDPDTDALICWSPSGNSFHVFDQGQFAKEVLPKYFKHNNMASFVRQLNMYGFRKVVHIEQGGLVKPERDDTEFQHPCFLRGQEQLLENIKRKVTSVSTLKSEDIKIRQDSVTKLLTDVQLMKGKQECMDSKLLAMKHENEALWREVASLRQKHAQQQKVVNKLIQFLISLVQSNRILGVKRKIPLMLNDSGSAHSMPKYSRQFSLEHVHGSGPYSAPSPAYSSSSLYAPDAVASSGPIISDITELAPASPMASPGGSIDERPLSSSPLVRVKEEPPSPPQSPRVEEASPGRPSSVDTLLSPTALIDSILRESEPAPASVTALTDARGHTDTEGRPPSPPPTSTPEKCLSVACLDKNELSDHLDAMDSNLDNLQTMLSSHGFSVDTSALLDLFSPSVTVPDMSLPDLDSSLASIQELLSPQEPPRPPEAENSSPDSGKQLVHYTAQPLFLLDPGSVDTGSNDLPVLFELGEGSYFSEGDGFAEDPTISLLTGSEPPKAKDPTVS
Chain of SPIB (Q01892 whole entry): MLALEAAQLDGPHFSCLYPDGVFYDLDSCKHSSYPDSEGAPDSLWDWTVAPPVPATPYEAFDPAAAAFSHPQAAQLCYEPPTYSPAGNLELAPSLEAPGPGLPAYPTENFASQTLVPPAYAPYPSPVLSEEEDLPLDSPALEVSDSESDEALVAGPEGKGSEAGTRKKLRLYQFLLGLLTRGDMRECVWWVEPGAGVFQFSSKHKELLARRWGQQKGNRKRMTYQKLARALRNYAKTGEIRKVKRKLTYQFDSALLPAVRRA
Chain of CRX (O43186 whole entry): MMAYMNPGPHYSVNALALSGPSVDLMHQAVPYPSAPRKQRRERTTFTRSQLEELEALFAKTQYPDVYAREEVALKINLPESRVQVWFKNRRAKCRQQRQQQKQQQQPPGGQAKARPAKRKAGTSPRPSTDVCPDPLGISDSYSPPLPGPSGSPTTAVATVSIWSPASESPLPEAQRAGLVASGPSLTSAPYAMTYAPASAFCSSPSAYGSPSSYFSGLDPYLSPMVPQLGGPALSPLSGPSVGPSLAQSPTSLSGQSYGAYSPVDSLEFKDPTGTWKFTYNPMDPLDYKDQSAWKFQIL

For ATGCCC, the binding signal with FLI1 was 1.38 fold enrichment (6-mer frequency, TF over GST control); with ELK1 it was 1.38 fold enrichment (6-mer frequency, TF over GST control); in the experiment with GABPA, 1.33 fold enrichment (6-mer frequency, TF over GST control); in the experiment with ERG, 1.28 fold enrichment (6-mer frequency, TF over GST control); with ELF1, 1.32 fold enrichment (6-mer frequency, TF over GST control); with EHF it was 1.26 fold enrichment (6-mer frequency, TF over GST control). In addition, the binding signal in the experiment with SPI1 was 1.2 fold enrichment (6-mer frequency, TF over GST control); with SPIB, 1.23 fold enrichment (6-mer frequency, TF over GST control); in the experiment with ELK3, 1.2 fold enrichment (6-mer frequency, TF over GST control); with FEV, 1.34 fold enrichment (6-mer frequency, TF over GST control); with ETV5 it was 1.28 fold enrichment (6-mer frequency, TF over GST control); in the experiment with HSF1, 1.19 fold enrichment (6-mer frequency, TF over GST control). For the same sequence, the binding signal with SPIC is 1.54 fold enrichment (6-mer frequency, TF over GST control); in the experiment with ELF4 it was 1.33 fold enrichment (6-mer frequency, TF over GST control); with ELK4, 1.36 fold enrichment (6-mer frequency, TF over GST control); with ETV2, 1.26 fold enrichment (6-mer frequency, TF over GST control); in the experiment with ELF3, 1.34 fold enrichment (6-mer frequency, TF over GST control); with CRX it was 1.12 fold enrichment (6-mer frequency, TF over GST control). For the same sequence, the binding signal with ETV1 is 1.31 fold enrichment (6-mer frequency, TF over GST control).

The record behind these values is article PMC7862700, “An all-to-all approach to the identification of sequence-specific readers for epigenetic DNA modifications on cytosine”.
